Source: PubChem BioAssay AID1159580 (chemical genetic matrix, 2015)
In all, about 5,500 compounds went through this assay and about 2,000 (36%) were called active. Inconclusive results (about 18%) are left out. This is one part of the list. Values without a mark were called inactive. No stated cut-off is given here; in the data, active means normalized growth mostly below about 0.91 (no sharp cut-off); inconclusive means no clear call, values can overlap the other calls; inactive means mostly above about 0.92.

Assay: chemical genetic growth profiling, strain panel (AID 1159580);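 further: tested at 20 µM; growth read once vehicle control cultures reached saturation at 30 °C; 1 = growth at the plate median or of vehicle wells; lower values mean less growth of the strain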
Conditions: S. cerevisiae deletion strains, growth OD
[1] = locus YDL101C, strain DUN1, hits give low values
[2] = locus YHR030C, strain SLT2, hits give low values

Structure (SMILES): CCn1cc([N+](=O)[O-])nc1C
- normalized growth (locus YAL013W, strain DEP1, hits give low values): 1
- normalized growth (locus YBR229C, strain ROT2, hits give low values): 1.02
- normalized growth [1]: 1.03
- normalized growth (locus YDR150W, strain NUM1, hits give low values): 1.03
- normalized growth (locus YEL061C, strain CIN8, hits give low values): 0.981
- normalized growth (locus YGR078C, strain PAC10, hits give low values): 1.02
- normalized growth [2]: 1.05
- normalized growth (locus YHR087W, strain rtc3, hits give low values): 0.975
- normalized growth (locus YJR043C, strain POL32, hits give low values): 1.06
- normalized growth (locus YJR075W, strain HOC1, hits give low values): 1
- normalized growth (locus YKL190W, strain CNB1, hits give low values): 1
- normalized growth (locus YLR039C, strain RIC1, hits give low values): 0.987
- normalized growth (locus YLR058C, strain SHM2 (second series), hits give low values): 0.998
- normalized growth (locus YLR085C, strain ARP6, hits give low values): 0.982
- normalized growth (locus YLR262C, strain YPT6, hits give low values): 0.979
- normalized growth (locus YML094W, strain GIM5, hits give low values): 0.968
- normalized growth (locus YMR219W, strain ESC1, hits give low values): 0.983
- normalized growth (locus YMR263W, strain SAP30, hits give low values): 1.01
- normalized growth (locus YNL128W, strain TEP1, hits give low values): 1.02
- normalized growth (locus YNL153C, strain GIM3, hits give low values): 1.02
- normalized growth (locus YNL298W, strain CLA4 (second series), hits give low values): 1
- normalized growth (locus YNL322C, strain KRE1, hits give low values): 0.997
- normalized growth (locus YNR030W, strain Alg12, hits give low values): 0.976
- normalized growth (locus YPL055C, strain LGE1, hits give low values): 1.01
- normalized growth (locus YPL241C, strain CIN2, hits give low values): 1.02
- normalized growth (locus YPR135W, strain CTF4, hits give low values): 1.05

Structure (SMILES): Cc1nc([N+](=O)[O-])cn1CC(=O)c1ccc(Cl)cc1
- normalized growth (locus YAR019C, strain CDC15, hits give low values): 0.973
- normalized growth (locus YBL105C, strain PKC1, hits give low values): 0.97
- normalized growth (locus YBR135W, strain CKS1, hits give low values): 0.982
- normalized growth (locus YBR136W, strain MEC1, hits give low values): 0.973
- normalized growth (locus YBR160W, strain CDC28, hits give low values): 0.984
- normalized growth (locus YDL017W, strain CDC7, hits give low values): 0.981
- normalized growth (locus YDL028C, strain MPS1, hits give low values): 0.969
- normalized growth [1]: 0.978
- normalized growth (locus YDL108W, strain KIN28, hits give low values): 0.963
- normalized growth (locus YDL132W, strain cdc53, hits give low values): 0.976
- normalized growth (locus YDL214C, strain PRR2, hits give low values): 0.927
- normalized growth (locus YDR052C, strain DBF4, hits give low values): 0.964
- normalized growth (locus YDR054C, strain cdc34, hits give low values): 0.973
- normalized growth (locus YDR226W, strain ADK1, hits give low values): 0.972
- normalized growth (locus YDR477W, strain SNF1, hits give low values): 0.938
- normalized growth (locus YER123W, strain YCK3, hits give low values): 0.782
- normalized growth (locus YER133W, strain GLC7, hits give low values): 0.94
- normalized growth (locus YFL009W, strain cdc4, hits give low values): 0.982
- normalized growth (locus YFL029C, strain CAK1, hits give low values): 0.971
- normalized growth (locus YFR003C, strain YPI1, hits give low values): 0.979
- normalized growth (locus YFR019W, strain FAB1, hits give low values): 0.901
- normalized growth (locus YFR028C, strain CDC14, hits give low values): 0.98
- normalized growth (locus YGR040W, strain KSS1, hits give low values): 0.94
- normalized growth (locus YGR052W, strain FMP48, hits give low values): 1.03
- normalized growth (locus YGR092W, strain DBF2, hits give low values): 0.416 (active)
- normalized growth [2]: 0.189 (active)
- normalized growth (locus YHR079C, strain IRE1, hits give low values): 1.05
- normalized growth (locus YHR082C, strain KSP1, hits give low values): 1.04
- normalized growth (locus YHR205W, strain SCH9, hits give low values): 0.964
- normalized growth (locus YIL147C, strain SLN1, hits give low values): 0.96
- normalized growth (locus YJL095W, strain BCK1, hits give low values): 1.02
- normalized growth (locus YJL128C, strain PBS2, hits give low values): 0.906
- normalized growth (locus YJL157C, strain FAR1, hits give low values): 0.922
- normalized growth (locus YJR016C, strain ILV3, hits give low values): 0.97
- normalized growth (locus YJR066W, strain TOR1 (second series), hits give low values): 0.898
- normalized growth (locus YJR066W, strain TOR1, hits give low values): 1.04
- normalized growth (locus YKL048C, strain ELM1, hits give low values): 0.966
- normalized growth (locus YKL067W, strain YNK1, hits give low values): 0.947
- normalized growth (locus YKL101W, strain HSL1, hits give low values): 0.954
- normalized growth (locus YKL193C, strain SDS22, hits give low values): 0.969
- normalized growth (locus YKL203C, strain TOR2, hits give low values): 1.02
- normalized growth (locus YLR113W, strain HOG1, hits give low values): 0.539 (active)
- normalized growth (locus YLR133W, strain CKI1, hits give low values): 0.962
- normalized growth (locus YLR403W, strain SFP1, hits give low values): 0.941
- normalized growth (locus YML070W, strain DAK1, hits give low values): 0.904
- normalized growth (locus YMR001C, strain CDC5, hits give low values): 0.976
- normalized growth (locus YMR205C, strain PFK2 (second series), hits give low values): 0.966
- normalized growth (locus YMR277W, strain FCP1, hits give low values): 0.964
- normalized growth (locus YNL006W, strain LST8, hits give low values): 0.983
- normalized growth (locus YNL020C, strain ARK1, hits give low values): 0.959
- normalized growth (locus YNL161W, strain CBK1, hits give low values): 0.971
- normalized growth (locus YNL183C, strain NPR1, hits give low values): 1
- normalized growth (locus YNL207W, strain RIO2, hits give low values): 0.965
- normalized growth (locus YNL222W, strain SSU72, hits give low values): 0.977
- normalized growth (locus YNL307C, strain MCK1 (second series), hits give low values): 0.967
- normalized growth (locus YOL078W, strain AVO1, hits give low values): 0.969
- normalized growth (locus YOL136C, strain PFK27, hits give low values): 0.927
- normalized growth (locus YOR061W, strain CKA2, hits give low values): 0.94
- normalized growth (locus YOR119C, strain RIO1, hits give low values): 0.985
- normalized growth (locus YOR231W, strain MKK1, hits give low values): 1
- normalized growth (locus YOR329C, strain SCD5, hits give low values): 0.977
- normalized growth (locus YPL031C, strain PHO85, hits give low values): 0.949
- normalized growth (locus YPL153C, strain RAD53, hits give low values): 0.916
- normalized growth (locus YPL204W, strain HRR25, hits give low values): 0.921
- normalized growth (locus YPL209C, strain IPL1, hits give low values): 0.984
- normalized growth (locus YPL256C, strain CLN2, hits give low values): 1.01
- normalized growth (locus YPR025C, strain CCL1, hits give low values): 0.985
- normalized growth (locus YPR106W, strain ISR1, hits give low values): 0.982
- normalized growth (locus YPR111W, strain DBF20, hits give low values): 0.989
- normalized growth (strain NNK1, hits give low values): 0.979
- normalized growth (strain TSCII, hits give low values): 0.969
